Molecules are shown by their SMILES. Compounds without any hit were thinned out: in the full panel of roughly 83,000, 20% have a hit.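 How to read the values: 0–100, growth inhibition (40 = 60% inhibited); 0, no net growth; -100 to 0, cell death (-40 = 40% of starting cells died; -100 = all dead).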 The source made the active and inactive calls. The calls were made as follows: active = growth percent below 10; inactive = the rest.

The experiment relates to NCI/ADR-RES ovarian. Briefly: NCI-60 one-dose screen, 48 h (100 = growth as untreated, 0 = no growth, -100 = all killed). The conditions noted are these: 10 µM unless noted.
Turning to `Cc1ccc(S(=O)(=O)N2CCN(C(=O)CSc3nc4ccc(C)cc4[nH]3)CC2)cc1`, the growth was 107% (inactive).
Take `CCOc1cc(/C=C/C(=O)C(C(=O)/C=C/c2ccc(OC(=O)CNc3nc4ccccc4[nH]3)c(OCC)c2)C(=O)CNc2nc3ccccc3[nH]2)ccc1OC(=O)CNc1nc2ccccc2[nH]1`: the growth was 24.3% (inactive).
Consider `COc1ccc(CC(=O)Nc2nn3c(-c4cc(C(F)(F)F)cc(C(F)(F)F)c4)nnc3s2)cc1`, for which the growth is 69.1% (inactive).
The figure for `O=C(Nc1nc2ccc(OC(F)(F)F)cc2s1)c1ccc(F)cc1` is 6.2% (active); for `O=C(/C=C/c1ccc([N+](=O)[O-])cc1)c1ccc2c3c(cccc13)CC2` it is 83.3% (inactive); for `O=C(Nc1ccc(Cl)cc1)Nc1nc2ccc(OC(F)(F)F)cc2o1` it is 95% (inactive).
As for `O=C(/C=C/c1c(-c2ccccc2)[nH]c2ccccc12)S(=O)(=O)c1ccccc1`, the growth was 16.4% (inactive).
In the case of `Clc1ccc2nc(CI)c(CI)nc2c1`, the growth was 100% (inactive).
With `FC(F)(F)c1cc(-c2nnc3n2N=C(N2CCCC2)CS3)cc(C(F)(F)F)c1`, the growth was 80.2% (inactive).
`Clc1ccc(C2c3ccccc3-c3nccn32)c(Cl)c1` (stereo not drawn): the growth is 61.5% (inactive).
Regarding `COC(=O)c1c(NC(=O)CSc2nnnn2-c2ccc(OC)cc2)sc(C)c1C`, the growth is 83.9% (inactive).
In the case of `O=[N+]([O-])c1ccc(NS(=O)(=O)c2ccc(Cl)c(Cl)c2)cc1` it was 83.2% (inactive); in that of `O=C(O)C1CCN(S(=O)(=O)c2ccc(-c3ccccc3)cc2)CC1`, 117% (inactive).
The figure for `O=C1/C=C/[C@@H](O)[C@@H]2C[C@@H](O)C[C@H]2/C=C/CCC[C@H](CO)O1` is 15.9% (inactive).
Turning to `COc1ccc(N2CCN(CC(=O)N3CCN(c4nnc(-c5ccccc5)c(-c5ccccc5)n4)CC3)CC2)cc1`, the growth was 49.9% (inactive).
For the compound `O=C1/C(=C/c2ccc(F)cc2)Cc2ccccc21`, the growth was 107% (inactive).
`CCN(CC)CCOCC[C@H]1CC[C@H]2[C@@H]3[C@H](C)Cc4cc(OS(N)(=O)=O)ccc4[C@H]3CC[C@]12C`: the growth was -70.2% (active).
Consider `COc1cc(-c2n[nH]nc2-c2ccccn2)cc(OC)c1OC`, for which the growth is 77.9% (inactive).
In the case of `Cc1cc(C)c2c(N)c3cccc(C)c3nc2n1`, the growth was -28.9% (active).
The figure for `Cc1c2oc3c(C)ccc(C(=O)OC(C)C4NC(=O)C(C(C)C)N(C)C(=O)CN(C)C(=O)C5CCCN5C(=O)C(C(C)C)NC4=O)c3nc-2c(C(=O)OC(C)C2NC(=O)C(C(C)C)N(C)C(=O)CN(C)C(=O)C3CCCN3C(=O)C(C(C)C)NC2=O)c(N)c1=O` (stereo not drawn) is 16.9% (inactive); for `N[C@H](CS)C(=O)O` it is 112% (inactive).
Turning to `CCCCCCCCCCN1CCC(N2CCCCC2)CC1`, the growth was 49.7% (inactive).
Take `CCCCc1ccc(C(N)=O)nc1`: the growth is 106% (inactive).
In the case of `O=C(CN1CCN(c2ccc(Cl)cc2)CC1)N1CCN(c2nnc(-c3ccc(Cl)cc3)c(-c3ccc(Cl)cc3)n2)CC1` it was 72.9% (inactive).
In the case of `COc1ccc2c(=O)c(OC)c(-c3cc(OC)c(OC)c(OC)c3)oc2c1`, the growth is 83.9% (inactive).
In the case of `O=Nc1c2cccnc2n2nnc3ccc(Cl)cc3c12` it was 54.8% (inactive); in that of `CC(=O)/C(=C/c1ccc(Cl)cc1)C(=O)c1ccccc1`, 85.2% (inactive).
In the case of `C[C@H]1C(=O)N2c3ccccc3[C@@]3(O)C[C@@H](n4cnc5ccccc5c4=O)C(=O)N1[C@@H]23` it was 104% (inactive); in that of `O=C(CN1CCN(c2ccc(Cl)cc2)CC1)N1CCN(c2nnc(-c3ccccc3)c(-c3ccccc3)n2)CC1`, 39.2% (inactive).
`[N-]=[N+]=NCc1cccc(/C(O)=C/C(=O)C(=O)O)c1`: the growth was 78.6% (inactive).
`COc1cccc(N2CCN(CC(=O)N3CCN(c4nnc(-c5ccc(Cl)cc5)c(-c5ccc(Cl)cc5)n4)CC3)CC2)c1`: the growth is 65.2% (inactive).
For `COc1ccc(C(=O)/C=C/c2ccc(C)cc2)cc1OC`, the growth is 71.2% (inactive).
Consider `CCOC(=O)c1cnc2c(C)cc(C)cc2c1NCCCN(C)C`, for which the growth was 31.7% (inactive).
For `COc1cc(C(=O)c2cc3c(cc2C)OCO3)cc(OC)c1OC`, the growth was 15.3% (inactive).
For `Cc1cc(C(=O)Nc2ccc3cc(CN4CCOCC4)ccc3n2)c(C)n1-c1ccccc1`, the growth is -5.82% (active).
As for `Cc1sc2nc3c4ccccc4c(NCCCN(C)C)nn3c(=O)c2c1C`, the growth was 66.8% (inactive).
Take `CCN(CC)c1ccc(C(=C2C=CC(=[N+](CC)Cc3cccc(S(=O)(=O)O)c3)C=C2)c2ccc(N(CC)Cc3cccc(S(=O)(=O)O)c3)cc2)cc1`: the growth was 92.6% (inactive).
Turning to `COc1ccc(N2CCN(CC(=O)N3CCN(c4nnc(-c5ccc(Cl)cc5)c(-c5ccc(Cl)cc5)n4)CC3)CC2)cc1`, the growth was 61.7% (inactive).

For the origin of these results see PubChem BioAssay (NCI).
